Bioassay records as filed in PubChem BioAssay.
Tau fluor cs: counter-screen for tau fibril formation inhibitors. tau K18 P301L Alexa594 fluorescence, heparin fibrillization. Potency, µM (doses to about 57.7 µM), inactives show at the top dose activity change, negative = decrease. 0.93% of 280,000 active; note: potency is the fitted concentration of half-maximal effect; nearly all actives have a fitted effect of over 55% in size
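Human tau K18 P301L (15 uM unlabeled, 0.24 uM Alexa 594-labeled) in 100 mM sodium acetate pH 7 with 20 uM heparin, 6 hr at 37 C. ThT 30 uM added, 1 hr ambient; Alexa 594 FP and total fluorescence read at 555/632 nm.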
Coupling enz: coupling enzyme interference in Giardia aldolase counter-screen; coupling enzyme system counterscreen, AmpLite Red fluorescence; activity change, negative = inhibition, % at 58.2 µM, hits read low; 0.67% of 290,000 active; AID 2472; in the data active = activity change below about -30%
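Counterscreen lacking aldolase: glyceraldehyde-3-phosphate coupling-enzyme reagent preincubated 10 min at RT with compound (at 57.5 uM final), then substrate/coupling system with AmpLite Red added; fluorescence read at 525/598 nm after 20 min RT.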
Sfp PPTase inh: blocks B. subtilis Sfp PPTase activity; Q9F4F7; Biochemical Sfp PPTase activity, qHTS; Potency, µM, for inactives: largest response in the series, negative = inhibition, most hits filed as inhibitors; 3.5% of 310,000 active;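 note: the enzyme is Sfp with the accession as filed and its product quenches rhodamine fluorescence; potency is the fitted concentration of half-maximal effect; 0% = enzyme reaction without inhibitor and -100% = no enzyme wells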
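Compounds were incubated with enzyme (final 15 nM) for 15 min at room temperature before substrate addition started the reaction. Fluorescence at 525 nm excitation, 598 nm emission was recorded immediately and after 30 minutes.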
Tau ThT inhib: blocks human tau fibril formation measured by thioflavin T. Potency, µM (highest dose often 57.4 µM), without a hit: at the top dose activity, negative = inhibition, usual class: inhibitors. 2.1% of 270,000 active. recombinant tau K18 P301L (four-repeat tau fragment), heparin-induced fibrillization, ThT fluorescence. P10636; note: potency is the fitted concentration of half-maximal effect; nearly all actives have a fitted effect of over 55% in size
Target sequence (P10636 561-689 P618L limits assumed): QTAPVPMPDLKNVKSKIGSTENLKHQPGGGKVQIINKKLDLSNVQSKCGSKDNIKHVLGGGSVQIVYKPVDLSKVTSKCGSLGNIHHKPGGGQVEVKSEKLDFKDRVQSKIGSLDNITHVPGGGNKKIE
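Heparin-induced (20 uM) aggregation of recombinant human K18 P301L tau, 15 uM unlabeled with 0.24 uM labeled, pH 7 acetate buffer, 6 hr at 37 C with compound. Fibrils quantified by 30 uM ThT fluorescence after 1 hr ambient incubation.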
Tau FP inhib: blocks human tau fibril formation measured by polarization; K18 P301L tau heparin fibrillization, Alexa594 FP, 6 h; 0.39% of 280,000 active; Potency, µM (top dose mostly 57.7 µM), inactives show at the highest dose activity, negative = inhibition, usual class: inhibitors; note: potency is the fitted concentration of half-maximal effect; nearly all actives have a fitted effect of over 55% in size
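Compound effects on tau fibrillization are measured by Alexa 594 fluorescence polarization (ex 555, em 632 nm). K18 P301L tau is used at 15 uM with 0.24 uM labeled tracer, and 20 uM heparin induces aggregation over 6 hr at 37 C.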
* marks the source's active call; other numbers are inactive results; [ ] = another dose, or the depositor's remark. An excerpt weighted towards active compounds, which were near 5.2% of everything screened. Unless noted, calls come from the whole dose curve; as a rule, active = well fitted curve in the direction sought with a large enough effect; inconclusive = small, poorly fitted or top-dose-only effect, or another doubt; inactive = no such curve, though single readings can be large; an effect the other way counts as inactive or inconclusive. Unless noted, % is set by controls: 0 for no effect and ±100 for the full control effect.

How did COc1cccc(NC(=O)C(NCC2CCCCC2)c2ccccc2)c1 (stereo not drawn) do in these assays?
Tau fluor cs: -18.9%; Coupling enz: -9.9; Sfp PPTase inh: 50.1µM*; Tau ThT inhib: -12.7%; Tau FP inhib: 5.7%

What do the screens show for `CCOC(=O)/C=C1\NC(=O)CS1`?
Tau fluor cs: 3.6%; Coupling enz: 1.3; Sfp PPTase inh: -3.9%; Tau ThT inhib: 3.6%; Tau FP inhib: 4.4%

How did Cc1c(Cl)cccc1NC(=O)Nc1nnc(N(C)Cc2ccccc2)s1 do in these assays?
Tau fluor cs: 1.5%; Tau ThT inhib: -12.3%; Tau FP inhib: inconclusive

What do the screens show for `Cc1cccc(N=C2NC(=O)/C(=C/C=C/c3ccco3)S2)c1C`?
Tau fluor cs: inconclusive; Coupling enz: 0.2; Sfp PPTase inh: 39.8µM*; Tau ThT inhib: 15.8µM*; Tau FP inhib: inconclusive

Results for COc1ccc(C(=O)N2CCC[C@@]3(CCN(c4cccc(-c5ccccc5)c4)C3)C2)cc1 ?
Coupling enz: -2.2; Sfp PPTase inh: -6.1%

Results for CCOC(=O)c1c(N)sc(C(=O)OCCOC)c1C ?
Tau fluor cs: -3.8%; Coupling enz: -1.7; Sfp PPTase inh: 25.1µM*; Tau ThT inhib: -12.3%; Tau FP inhib: -5.9%

How did COc1ccc(NN=Nc2nc3c([nH]2)c(=O)n(C)c(=O)n3C)cc1 do in these assays?
Tau fluor cs: inconclusive; Coupling enz: 6.6; Sfp PPTase inh: 15.8µM*; Tau ThT inhib: 25.1µM*; Tau FP inhib: inconclusive

Results for CCC(C)Sc1nc2c(c(=O)[nH]c(=O)n2C)n1CC(O)COc1ccccc1C (stereo not drawn) ?
Tau fluor cs: -4.1%; Coupling enz: -0.7; Sfp PPTase inh: 39.8µM*; Tau ThT inhib: -14.8%; Tau FP inhib: -7.1%

How did O=C1NC(=Nc2ccccc2)S/C1=C\C=C\c1ccco1 do in these assays?
Tau fluor cs: -0.3%; Coupling enz: 3.3; Sfp PPTase inh: 13.6%; Tau ThT inhib: 3.5%; Tau FP inhib: 1.0%

What do the screens show for `C=CCCC(=O)Nc1nc(C)c(-c2csc(Nc3cccc(OC)c3)n2)s1`?
Tau fluor cs: inconclusive; Coupling enz: 0.8; Sfp PPTase inh: 0.1%; Tau ThT inhib: 14.1µM*; Tau FP inhib: inconclusive

How did CCOC(=O)CSC1=NC(=O)/C(=C\c2ccc(OC(C)=O)cc2)S1 do in these assays?
Tau fluor cs: -22.3%; Coupling enz: 1.8; Sfp PPTase inh: inconclusive; Tau ThT inhib: inconclusive; Tau FP inhib: -19.6%

What do the screens show for `CCc1cc2cc(C)cc(C)c2[nH]c1=S`?
Tau fluor cs: -11.5%; Coupling enz: -0.6; Sfp PPTase inh: 56.2µM*; Tau ThT inhib: -18.3%; Tau FP inhib: -0.9%

How did O=C(NC(=S)NNC(=O)c1ccc(Cl)cc1Cl)c1cccnc1 do in these assays?
Tau fluor cs: -3.2%; Coupling enz: -5.5; Sfp PPTase inh: 44.7µM*; Tau ThT inhib: inconclusive; Tau FP inhib: -4.5%

What do the screens show for `CCN(CC)c1ccc(/C=N/Nc2nc3ccccc3[nH]2)cc1`?
Tau fluor cs: 7.94µM*[quencher]; Coupling enz: -1.5; Sfp PPTase inh: -8.3%; Tau ThT inhib: 3.16µM*; Tau FP inhib: inconclusive

How did CCOc1ccc(Cl)cc1/C=N/O do in these assays?
Tau fluor cs: -0.2%; Coupling enz: -1.0; Sfp PPTase inh: 5.2%; Tau ThT inhib: 1.4%; Tau FP inhib: 0.8%

Results for COC(=O)c1ccc(N/C=C\C(=O)c2ccc3c(c2)OCO3)cc1 ?
Tau fluor cs: -0.3%; Coupling enz: -0.4; Sfp PPTase inh: -8.8%; Tau ThT inhib: 0.2%; Tau FP inhib: 2.3%

How did COc1cc(OC)c(NC(=O)C2=C(C)C(=O)OC23CCCCCC3)cc1Cl do in these assays?
Tau fluor cs: -25.7%; Tau ThT inhib: -2.0%; Tau FP inhib: -2.8%

What do the screens show for `COc1ccccc1Oc1nc2c(c(=O)n(Cc3ccccc3F)c(=O)n2C)n1C`?
Tau fluor cs: inconclusive; Coupling enz: -1.3; Sfp PPTase inh: 8.91µM*; Tau ThT inhib: inconclusive; Tau FP inhib: 6.4%

What do the screens show for `O=c1[nH]nc(Cc2ccccc2)c2ccccc12`?
Tau fluor cs: -11.7%; Coupling enz: -1.5; Sfp PPTase inh: 9.0%; Tau ThT inhib: -7.6%; Tau FP inhib: -5.3%

What do the screens show for `Cn1c(=O)[nH]c(=O)c2c1nc(SCC(O)CCl)n2Cc1ccccc1` (stereo not drawn)?
Coupling enz: 2.6; Sfp PPTase inh: 39.8µM*

Results for C(=N\Nc1nc(-c2ccccc2)cs1)/c1ccncc1 ?
Tau fluor cs: 12.6µM*[quencher]; Coupling enz: 1.6; Sfp PPTase inh: inconclusive; Tau ThT inhib: 15.8µM*; Tau FP inhib: 7.3%

How did Cc1ccc2nc(SCC(=O)c3ccc4c(c3)OCO4)[nH]c2c1 do in these assays?
Tau fluor cs: -14.1%; Coupling enz: -0.6; Sfp PPTase inh: 44.7µM*; Tau ThT inhib: inconclusive; Tau FP inhib: 0.2%

Results for COc1ccccc1Oc1nc2c(C)cccn2c(=O)c1/C=C(\C#N)c1nc2ccccc2[nH]1 ?
Tau fluor cs: -14.4%; Tau ThT inhib: -10.7%; Tau FP inhib: inconclusive

How did O=C(CSc1ccc(-c2ccccn2)nn1)N1CCCC1 do in these assays?
Tau fluor cs: -8.1%; Coupling enz: 0.2; Sfp PPTase inh: 44.7µM*; Tau ThT inhib: -3.8%; Tau FP inhib: -0.4%

How did COc1ccc(N/N=C(\C#N)C(=N)SCc2ccccc2)cc1 do in these assays?
Tau fluor cs: inconclusive; Coupling enz: -0.2; Sfp PPTase inh: -13.0%; Tau ThT inhib: 14.1µM*; Tau FP inhib: 5.1%

What do the screens show for `Cc1nc(SCc2cccc(F)c2)c2oc3ccccc3c2n1`?
Tau fluor cs: -24.3%; Coupling enz: -2.5; Sfp PPTase inh: 39.8µM*; Tau ThT inhib: inconclusive; Tau FP inhib: -3.0%

Results for Cc1cc(=O)[nH]c(N/N=C/c2cccs2)n1 ?
Tau fluor cs: 9.0%; Coupling enz: 0.5; Sfp PPTase inh: -11.2%; Tau ThT inhib: 6.0%; Tau FP inhib: 5.5%

What do the screens show for `Cc1oc(-c2ccc(Cl)cc2)nc1Cn1c(=O)cc(C)c2c(C)nn(-c3cccc(F)c3)c21`?
Tau fluor cs: -15.1%; Tau ThT inhib: -10.0%; Tau FP inhib: -4.5%

What do the screens show for `CCOc1ccc(C(=S)N2CCCC2)c(OCC)c1`?
Coupling enz: 2.2; Sfp PPTase inh: 50.1µM*
